The text below walks through data of PubChem BioAssay AID493056 (National Center for Advancing Translational Sciences (NCATS), 2011).

Hit rate of the full screen: of about 360,000 compounds, about 2,400 (0.67%) were called active. Rule as the data show it: active = enhancement above about 30%; inactive = the rest. For the sample, actives were picked, then their nearest neighbours and some compounds at random.

Thyrotropin-releasing hormone receptor (Homo sapiens), sequence (P34981 whole entry, looked up): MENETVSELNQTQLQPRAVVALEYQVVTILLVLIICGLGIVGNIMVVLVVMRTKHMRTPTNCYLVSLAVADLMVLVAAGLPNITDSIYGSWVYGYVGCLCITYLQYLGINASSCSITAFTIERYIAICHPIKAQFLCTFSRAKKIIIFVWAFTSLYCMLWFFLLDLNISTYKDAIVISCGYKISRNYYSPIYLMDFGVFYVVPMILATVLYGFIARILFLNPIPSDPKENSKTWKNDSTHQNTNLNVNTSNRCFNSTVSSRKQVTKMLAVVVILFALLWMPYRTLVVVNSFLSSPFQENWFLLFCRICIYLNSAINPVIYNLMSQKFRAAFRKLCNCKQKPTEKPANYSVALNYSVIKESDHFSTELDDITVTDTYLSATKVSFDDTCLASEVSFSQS

The assay has as its target Thyrotropin-releasing hormone receptor (Homo sapiens) (UniProt P34981). Briefly: qHTS for Small Molecule Agonists and Allosteric Enhancers of Human TRH Receptor: Primary Screen for Enhancers. Also: 0% is about no effect. To be noted: TRHR cells, fluo-8 calcium fluorescence, EC20 TRH enhancement; at 2 µM; active compounds read high. A digest of the protocol:
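Enhancer read-out: after compound pinning and an initial kinetic agonist-mode read, an EC20 of TRH (10 nM final) was injected and fluo-8 calcium signal (Ex 480/Em 530) followed at 1 s/cycle for 100 cycles in TRHR-expressing cells.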
(In general: In qHTS, concentration-response curves come from the screen itself.)
Consider `COc1cccc(CC2(CO)CCN(Cc3cnc(-c4cccc(C)c4)nc3)CC2)c1`, for which the enhancement was 1.96% (inactive).

In the case of `Cc1nc2nc(SCC(=O)NC3CCC(C)CC3)nn2c(C)c1Cc1ccccc1Cl` (stereo not drawn), the enhancement was 3.16% (inactive).

Take `O=C1NC(c2cc3c(cc2Cl)OCO3)Oc2ccccc21` (stereo not drawn): the enhancement was 5.25% (inactive).

With `COc1ccc(Cl)cc1-n1c(CCC(=O)O)ccc1-c1ccc(C)cc1`, the enhancement is 7.8% (inactive).

Turning to `Cc1nn(Cc2ccccc2)c(C)c1C(=O)N1CCN(CC(=O)Nc2ccccc2Cl)CC1`, the enhancement was 66.2% (active).

Regarding `COC(=O)c1c(NC(=O)c2ccc(Cl)c(Cl)c2)sc2c1CCCC2`, the enhancement was 12.7% (inactive).

`CCCC(=O)Nc1cc2nn(-c3ccccc3)nc2cc1C`: the enhancement is -3.06% (inactive).

For the compound `CCNC(=O)c1ccc(OCC(=O)Nc2ccc(F)cc2)c(OC)c1`, the enhancement is 13.5% (inactive).

As for `CC12CCC(C(=O)N3CCN(c4ncccn4)CC3)(c3nc4ccccc4nc31)C2(C)C` (stereo not drawn), the enhancement was -2.73% (inactive).

Turning to `COc1cccc(CN(C)CC(=O)Nc2sc3c(c2C#N)CCC3)c1`, the enhancement is 40.2% (active).

Take `COc1cccc(N2CC(NC(=O)/C=C\c3ccccc3)CC2=O)c1` (stereo not drawn): the enhancement is 5.73% (inactive).

As to `CCC(C)NC(=O)c1ccc(NC(=O)CC2SC(N3CCCCC3)=NC2=O)cc1` (stereo not drawn), the enhancement is -8.07% (inactive).

As to `CC1=CC(C)(C)N(C(=O)CSc2nnc(-c3ccccc3)o2)c2ccc(C)cc21`, the enhancement was 35.8% (active).

`Cn1c(C(=O)N2CCC(C(=O)N3CCN(c4ccccc4)CC3)CC2)cc2sccc21`: the enhancement is 0.218% (inactive).

Take `O=C(CSc1cn(CC(=O)N2CCOCC2)c2ccccc12)Nc1ccccc1`: the enhancement is -5.59% (inactive).

Consider `CCC(C)NC(=O)c1ccc(N2CCC3(CC2)OCCO3)c([N+](=O)[O-])c1` (stereo not drawn), for which the enhancement is -9.06% (inactive).

In the case of `CN(CC(=O)Nc1ccccc1C(F)(F)F)C(=O)Cc1ccccc1F`, the enhancement was 1.5% (inactive).

On to `CN(C)c1ccc(C(=O)NCC(=O)OC(C(=O)Nc2cc(C(F)(F)F)ccc2Cl)c2ccccc2)cc1` (stereo not drawn), for which the enhancement is -3.56% (inactive).

On to `CCOc1cccc2cc(-c3cn4c(n3)sc3cc(C)ccc34)c(=O)oc12`, for which the enhancement was -0.977% (inactive).

Consider `Cc1ccc(Cl)cc1N1CCN(C(=O)c2cnc3c(-c4ccc(F)cc4)c(C)nn3c2C)CC1`, for which the enhancement was -2.73% (inactive).

With `Cc1ccc(C(=O)Nc2c(C(=O)NC(C)(C)C)oc3ccccc23)cc1`, the enhancement is 6.66% (inactive).

Turning to `COc1ccc(NC(=O)CSc2nc(C)cs2)cc1`, the enhancement was 33.7% (active).

As to `COc1ccccc1-c1nnc(C2CCN(C(=O)c3ccc(Cl)cc3)CC2)o1`, the enhancement was 49.9% (active).

Take `COc1ccc(NC(=O)CSc2nc(NS(=O)(=O)c3ccc(C)cc3)cc(=O)[nH]2)cc1`: the enhancement was -7.18% (inactive).

In the case of `O=C(NC1C2CC3CC(C2)CC1C3)c1ccc(N2CCNCC2)c([N+](=O)[O-])c1` (stereo not drawn), the enhancement is 2.28% (inactive).

Regarding `Cc1ccc(Cn2c(CCCNC(=O)C3CCCCC3)nc3ccccc32)cc1`, the enhancement is -17% (inactive).

Consider `Cc1ccc(C)c(NC(=O)C2CCCN(S(=O)(=O)c3cn(C)cn3)C2)c1` (stereo not drawn), for which the enhancement was 12.8% (inactive).

As for `Cc1csc2nc(COc3ccc(NC(=O)COc4ccccc4)cc3)cc(=O)n12`, the enhancement was -0.546% (inactive).

Take `COc1ccc(C2CC(=O)Nc3sc(=N)c4c(N)c(C#N)c(N)nc4c32)cc1OC` (stereo not drawn): the enhancement is 33.8% (active).

In the case of `COn1c(-c2ccc(Cl)cc2Cl)nc2ncccc21`, the enhancement is 31.3% (active).

As for `C/C(=N\NC(=O)c1cccc([N+](=O)[O-])c1)c1cccnc1`, the enhancement was 3.55% (inactive).

Turning to `Cc1cn(C)c(CC(=O)NCc2ccccc2)c1C(=O)O`, the enhancement is -2.62% (inactive).

For the compound `CN(C)S(=O)(=O)c1cccc(NC(=O)COc2ccc3ccccc3c2)c1`, the enhancement is -1.36% (inactive).

As for `CCCOc1ccc(C(=O)Nc2ccc3oc(-c4cccc(Cl)c4Cl)nc3c2)cc1`, the enhancement is -0.105% (inactive).

Take `CC1CCN(C(=O)COC(=O)c2cc(=O)[nH]c3ccccc23)CC1`: the enhancement was -7.78% (inactive).

For the compound `Cc1cc(C)cc(NC(=O)CCCc2nc(-c3ccccc3Cl)no2)c1`, the enhancement is -21.4% (inactive).

As for `CCC[C@@H]1C[C@@]1(CCC)[C@@H](NC(=O)c1ccccc1)c1ccc(C(=O)OC)cc1`, the enhancement is -1.9% (inactive).

Consider `COc1ccc(OCc2n[nH]c(=S)n2N)cc1`, for which the enhancement is 41.1% (active).

Take `O=C(Nc1ccccc1N1CCN(C(=O)c2ccccc2)CC1)c1ccco1`: the enhancement was 7.38% (inactive).

`CSc1nc(=O)c2c(n1C)NC(=O)CC2c1ccccc1OC(C)C` (stereo not drawn): the enhancement was 1.92% (inactive).

For the compound `COc1ccc(-c2c3c(=O)n(C)c(=O)n(C)c3c3c(C)nc4ccccc4n23)cc1`, the enhancement was -1.08% (inactive).

Regarding `Nn1c(SCC(=O)Nc2nccs2)nnc1-c1ccco1`, the enhancement was 4.24% (inactive).

Take `Cc1ccc(N(C(=O)CNC(=O)c2ccco2)C(C(=O)NC2CCCC2)c2ccncc2)cc1` (stereo not drawn): the enhancement was 0.937% (inactive).

For the compound `CCOC(=O)c1[nH]c(C)c(C(=O)OCC(=O)N2c3ccccc3CC2C)c1C` (stereo not drawn), the enhancement was -0.269% (inactive).

`COc1cccc(NC(=O)CN2C(=O)c3ccccc3Sc3ncccc32)c1`: the enhancement was 2.38% (inactive).

In the case of `Cc1ccccc1CSc1nc2c([nH]c3ccccc32)c(=O)n1C`, the enhancement was -2.07% (inactive).

In the case of `Cn1c(C(=O)N2CCCC(C(=O)NCc3ccccc3)C2)cc2sccc21` (stereo not drawn), the enhancement is 4.18% (inactive).

Take `O=C(CNC(=O)c1ccc(Cl)cc1Cl)NCC(=O)Nc1ccccc1N1CCOCC1`: the enhancement was 31.1% (active).

With `Cc1ccc(-n2cnc3cc(C(=O)NCCC4=CCCCC4)ccc32)cc1Cl`, the enhancement is -5.29% (inactive).

As to `Cc1ccc(NNC(=O)c2cccs2)cc1Cl`, the enhancement is -3.86% (inactive).

Regarding `COc1ccc(Cl)cc1NC(=O)CN(C)CC(=O)Nc1ccc2c(c1)OCO2`, the enhancement was -3.24% (inactive).

On to `Cc1ccc(-c2nc(SCc3ccc(Br)cc3)n3[nH]c(=O)cc3n2)cc1`, for which the enhancement is -0.363% (inactive).

Take `COC(=O)c1cc(N2CCNCC2)nc2ccccc12`: the enhancement is 50.7% (active).

Consider `O=C(NC1CCCCC1)c1ccc(Cn2c(SCc3ccccc3)nc3cccnc32)cc1`, for which the enhancement is 7.91% (inactive).

On to `COc1cccc(C(=O)NCCSc2ccc(Br)cc2)c1`, for which the enhancement is 31.9% (active).

Regarding `CC1Cc2cc(S(=O)(=O)CCC(=O)NCc3ccc(Cl)cc3)ccc2N1C(=O)C1CC1` (stereo not drawn), the enhancement was 3.17% (inactive).

Consider `COc1cccc(-n2ccn(CC(=O)NCc3ccc(C)cc3)c(=O)c2=O)c1`, for which the enhancement is 6.62% (inactive).

With `Cc1cccc(Cc2c(C)nc3nc(SCc4ccccc4Cl)nn3c2C)c1`, the enhancement is -3.69% (inactive).

Consider `C[N+](C)(C)CCNC(=O)c1cc[n+](Cc2ccccc2)c(/C=N/O)c1`, for which the enhancement is 40.4% (active).

For `CN1CCN(c2oc(-c3ccc(COc4ccc(Cl)cc4)o3)nc2C#N)CC1`, the enhancement is 0.896% (inactive).

For the compound `O=C(c1ccc2c(c1)N(Cc1ccccc1F)C(=O)c1ccccc1S2(=O)=O)N1CCOCC1`, the enhancement is 16.1% (inactive).

`COc1cc(OC)cc(C(=O)Nc2ccc3nc(Nc4cccc(C(F)(F)F)c4)cc(C)c3c2)c1`: the enhancement is -5.96% (inactive).

In the case of `Cc1nc2sc(C)c(C)n2c(=O)c1S(=O)(=O)NCCc1ccc(Cl)cc1`, the enhancement was 2.98% (inactive).

For the compound `Clc1ccc2nc(-c3ccccc3)nc(C(Cl)Cl)c2c1`, the enhancement was 2.39% (inactive).

Turning to `Cn1nnnc1Sc1ncnc2scc(-c3ccccc3[N+](=O)[O-])c12`, the enhancement is -1.81% (inactive).

`COc1cc(OC)c(NC(=O)c2c3c(nn2C)-c2ccccc2SC3)cc1Cl`: the enhancement is 2.77% (inactive).

As for `COc1cc(OC)c(NC(=O)Cc2ccc(-n3c(C)nc4cccnc43)cc2)cc1Cl`, the enhancement was 9.81% (inactive).

As for `CCc1ccc(S(=O)(=O)Nc2ccc(C)c(NS(C)(=O)=O)c2)cc1`, the enhancement was 2.33% (inactive).

As to `CCCNC(=O)c1ccc(N2CCC3(CC2)CC(c2cccc(Br)c2)=NO3)c(NC(=O)c2ccco2)c1`, the enhancement is 35.5% (active).

In the case of `CSc1n[nH]c(=S)n1N`, the enhancement was 4.42% (inactive).

For the compound `O=C(COC(=O)CCCSc1nc2ccccc2[nH]1)Nc1ccc(Oc2ccccc2)cc1`, the enhancement was 1.7% (inactive).

On to `Cc1ccc2c(=O)c(C(=O)c3ccc(F)cc3)cn(CC(=O)NC3CCCCC3)c2n1`, for which the enhancement is 7.98% (inactive).

For `COc1ccccc1C(=O)N(Cc1ccc(C)o1)C1CCS(=O)(=O)C1` (stereo not drawn), the enhancement was 0.844% (inactive).

As for `O=C(Cn1nc(Cc2cccnc2)c2ccccc2c1=O)NCC1COc2ccccc2O1` (stereo not drawn), the enhancement is 0.892% (inactive).

As to `C#CC(C)(CC)NC(=O)Cn1nnc(-c2ccc(OCc3c(F)cccc3Cl)cc2)n1` (stereo not drawn), the enhancement is 1.56% (inactive).

On to `Cc1cc(C)c(NC(=O)CCc2c(C)nc3c(c(C)nn3C(C)(C)C)c2C)c(C)c1`, for which the enhancement is 31% (active).

In the case of `Cc1ccc(S(=O)(=O)N2CCN(CC(=O)N/N=C/c3ccc(Br)s3)CC2)cc1`, the enhancement was 47.7% (active).

For the compound `O=C(C1CCN(C2CCN(Cc3ccc4cc(F)ccc4n3)CC2)CC1)N1CCCC1`, the enhancement was -6.35% (inactive).

Take `O=S(=O)(c1ccc(Br)cc1)c1nc(-c2ccccc2)oc1NCc1cccnc1`: the enhancement was 31.2% (active).

For `Cc1cc(NS(=O)(=O)c2ccc(NC(=O)c3ccccc3C)cc2)nc(C)n1`, the enhancement is 10.7% (inactive).

As for `Cc1cccc(-c2nc(SCc3ccc(Br)cc3)n3[nH]c(=O)cc3n2)c1`, the enhancement was 4.69% (inactive).

Turning to `CSCCC(C(=O)NC1=NCCS1)N1C(=O)c2ccccc2C1=O` (stereo not drawn), the enhancement was 33.2% (active).

Consider `COc1ccc(NC(=O)C2CCN(c3ccc(Sc4ccc(C)cc4)nn3)CC2)c(OC)c1`, for which the enhancement is 7.96% (inactive).

`O=C(C1CCN(C2CCN(Cc3cccc4c3OCO4)CC2)CC1)N1CCOCC1`: the enhancement was 2.59% (inactive).

As for `Cc1[nH]c2ccccc2c1C(=O)CN1CCCC(C)C1` (stereo not drawn), the enhancement was -2.86% (inactive).

Turning to `CC(NC(=O)COc1ccccc1)C(=O)NC1=NCCS1` (stereo not drawn), the enhancement was 1.42% (inactive).

In the case of `O=C(CCl)NNc1nc(-c2ccccc2)c2cc(Cl)ccc2n1`, the enhancement was 32.4% (active).

Regarding `Cc1ccccc1N1CCN(S(=O)(=O)c2ccc3ccccc3c2)CC1`, the enhancement was -5.29% (inactive).
